Measurements taken from PubChem BioAssay (NCI).
The panel holds about 83,000 compounds, 20% with a hit somewhere; the sample as a whole holds those more often.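 A percent growth of 40 corresponds to 60% growth inhibition; 0 means no net growth; -100 means all cells died. Active threshold: below 10.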 Active and inactive are the calls of the source.

How the values were obtained:
Assay in all cases: NCI-60 one-dose screen, 48 h (100 = growth as untreated, 0 = no growth, -100 = all killed)
Settings in all cases: 10 µM unless noted
[1] = system: SK-MEL-2 melanoma
[2] = system: SN12C renal
[3] = system: UO-31 renal
[4] = system: TK-10 renal
[5] = system: ACHN renal
[6] = system: CAKI-1 renal
[7] = system: A498 renal
[8] = system: CCRF-CEM leukemia
[9] = system: MOLT-4 leukemia

Measured: growth

CCCCC(N)(C(=O)O)C1CCCC1 (stereo not drawn)
inactive: [1] 117% | [2] 96.1% | [3] 90.9% | [4] 104% | [5] 96.9% | [6] 93% | [7] 82.4% | [8] 97.9% | [9] 123%

N=C(N)c1ccc(-c2ccc(-c3ccc(Cl)cc3)o2)nc1
active: [1] -90.7% | [2] -80.7% | [3] -85.8% | [4] -95.1% | [5] -91.5% | [6] -85.5% | [7] -58.4% | [8] -57.5%
inactive: [9] 102%

COc1cc(Cn2c(-c3nonc3N)nc3ccccc32)ccc1C
inactive: [1] 20.5% | [2] 36% | [3] 48.3% | [4] 54% | [5] 41.2% | [6] 46% | [8] 16.2% | [9] 21.2%
active: [7] 6.72%

O=C(O)c1ccc(-n2c(=O)c3ccccc3c3ccccc3c2=O)cc1
inactive: [1] 93% | [2] 107% | [3] 74.8% | [4] 97.9% | [5] 103% | [6] 101% | [7] 118% | [8] 104% | [9] 92.8%

c1cc(-c2ccc3c(c2)OCO3)n2nccc2n1
inactive: [1] 108% | [2] 108% | [3] 90.9% | [4] 104% | [5] 98.2% | [6] 94.4% | [7] 81.5% | [8] 100% | [9] 97.1%

O=C(c1ccncc1)N1N=C(c2ccc(Cl)cc2)CC1c1c[nH]c2ccccc12 (stereo not drawn)
inactive: [1] 83% | [2] 92.9% | [3] 45.2% | [4] 107% | [5] 94.8% | [6] 90.2% | [7] 80.5% | [8] 56.7% | [9] 75.1%

COc1ccc(C2CC(c3cccs3)=NN2c2ccc(S(=O)(=O)NC(=O)Nc3ccc(C)cc3)cc2)cc1 (stereo not drawn)
inactive: [1] 60.9% | [2] 111% | [3] 85.7% | [4] 96.8% | [5] 96.6% | [6] 95.8% | [7] 109% | [8] 87.9% | [9] 94.4%
